Data: the supplement of paper PMC9262897, “Low-cost anti-mycobacterial drug discovery using engineered E. coli” (Nature Communications, 2022)
Counter-ions that a name gives are not always drawn. ± gives the standard deviation of the averaged measurements.

How the values were obtained:
Test in all cases: growth (OD600 after 10 h); higher = more growth (less inhibition)
[1] = tested on: E. coli TESEC Alr+ wild-type control; details: compound 0.1 mM; raw OD600 reference: median of DMSO wells 0.241, cell-free background 0.041
Description: (§1)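 TESEC Mtb Alr E. coli, or the Alr+ wild-type control, in 384-well plates with Prestwick library compounds at 0.1 mM and 1% DMSO, across arabinose induction levels of 1E3 to 1E7 nM. Growth is read as OD600 after 10 h at 37 °C in triplicate biological replicates.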

E. coli TESEC Mtb Alr [2] = details: compound 0.1 mM
Description: as §1

E. coli TESEC Mtb Asd = details: compound 0.1 mM
Description: (§2)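 TESEC E. coli strains in which the native enzyme is deleted and replaced by arabinose-inducible Mtb Asd, DapB, CysH or TrpD, each grown in its selective medium. Strains were screened against the Prestwick library at 0.1 mM and 1% DMSO in 384-well format at low and high arabinose induction. Growth is read as OD600 after 10 h in triplicate.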

E. coli TESEC Mtb DapB = details: compound 0.1 mM
Description: as §2

E. coli TESEC Mtb Alr [3] = details: compound 0.1 mM; remark: listed apart in the source
Description: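 TESEC Mtb Alr E. coli (ΔaraC ΔtolC ΔentC Δalr ΔdadX, arabinose-inducible Mtb Alr) or the Alr+ wild-type control strain, grown in defined M9-fructose medium without D-alanine in 96-well plates with Prestwick library compounds at 0.1 mM and 1% DMSO. Low Alr induction is 0.1 µM arabinose and high induction is 10 mM arabinose.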

[4] = arabinose 1000 nM, raw OD600 reference: median of DMSO wells 0.294, cell-free background 0.041
[5] = arabinose 10000 nM, raw OD600 reference: median of DMSO wells 0.264, cell-free background 0.041
[6] = arabinose 100000 nM, raw OD600 reference: median of DMSO wells 0.201, cell-free background 0.041
[7] = arabinose 1000000 nM, raw OD600 reference: median of DMSO wells 0.193, cell-free background 0.041
[8] = arabinose 10000000 nM, raw OD600 reference: median of DMSO wells 0.146, cell-free background 0.041
[9] = arabinose induction (level): High, raw OD600 reference: median of DMSO wells 0.331, cell-free background 0.041
[10] = arabinose induction (level): Low, raw OD600 reference: median of DMSO wells 0.417, cell-free background 0.041
[11] = arabinose induction (level): High, raw OD600 reference: median of DMSO wells […], cell-free background 0.041
[12] = arabinose induction (level): Low, raw OD600 reference: median of DMSO wells 0.227, cell-free background 0.041
[13] = arabinose 100 nM, raw OD600 reference: median of DMSO wells 0.413, cell-free background 0.052
[14] = arabinose 10000000 nM, raw OD600 reference: median of DMSO wells […], cell-free background 0.052

Structure (SMILES) | growth [1] | growth (E. coli TESEC Mtb Alr [2]; [4]) | growth (E. coli TESEC Mtb Alr [2]; [5]) | growth (E. coli TESEC Mtb Alr [2]; [6]) | growth (E. coli TESEC Mtb Alr [2]; [7]) | growth (E. coli TESEC Mtb Alr [2]; [8]) | growth (E. coli TESEC Mtb Asd; [9]) | growth (E. coli TESEC Mtb Asd; [10]) | growth (E. coli TESEC Mtb DapB; [11]) | growth (E. coli TESEC Mtb DapB; [12]) | growth (E. coli TESEC Mtb Alr [3]; [13]) | growth (E. coli TESEC Mtb Alr [3]; [14])
NNCCc1ccccc1 [Phenelzine sulfate] | 0.221 ± 0.0075 | 0.285 ± 0.015 | 0.261 ± 0.0056 | 0.187 ± 0.0033 | 0.0977 ± 0.0084 | 0.135 ± 0.0098 | 0.389 ± 0.044 | 0.4 ± 0.024 | 0.191 ± 0.012 | 0.249 ± 0.056 | 0.0532 ± 0.007 | 0.0708 ± 0.0023
CC1=C(C(=O)O)N2C(=O)[C@@H](NC(=O)[C@H](N)c3ccc(O)cc3)[C@H]2SC1 [Cefadroxil] | 0.255 ± 0.012 | 0.2848 ± 0.0015 | 0.274 ± 0.011 | 0.217 ± 0.011 | 0.199 ± 0.002 | 0.137 ± 0.0042 | 0.294 ± 0.035 | 0.444 ± 0.13 | 0.192 ± 0.0046 | 0.222 ± 0.011 | 0.427 ± 0.012 | 0.326 ± 0.011
CNNCc1ccc(C(=O)NC(C)C)cc1 [Procarbazine hydrochloride] | 0.251 ± 0.0067 | 0.304 ± 0.012 | 0.282 ± 0.0077 | 0.217 ± 0.028 | 0.177 ± 0.019 | 0.151 ± 0.0024 | 0.359 ± 0.043 | 0.476 ± 0.083 | 0.2 ± 0.017 | 0.27 ± 0.022 | 0.4235 ± 0.0022 | 0.312 ± 0.02
N=C(N)NC(=N)NCCc1ccccc1 [Phenformin hydrochloride] | 0.2497 ± 0.002 | 0.279 ± 0.014 | 0.274 ± 0.0079 | 0.2 ± 0.02 | 0.186 ± 0.0089 | 0.137 ± 0.0039 | 0.378 ± 0.07 | 0.405 ± 0.067 | 0.203 ± 0.0056 | 0.211 ± 0.012 | 0.416 ± 0.0069 | 0.3729 ± 0.003
COC(=O)C1=C(C)NC(C)=C(C(=O)OC(C)C)C1c1cccc2nonc12 (centres undefined) [Isradipine] | 0.149 ± 0.0056 | 0.206 ± 0.0037 | 0.254 ± 0.015 | 0.164 ± 0.0057 | 0.0817 ± 0.0022 | 0.154 ± 0.0037 | 0.166 ± 0.018 | 0.259 ± 0.041 | 0.19 ± 0.019 | 0.21 ± 0.011 | 0.394 ± 0.01 | 0.167 ± 0.038
COC(=O)[C@H](c1ccccc1Cl)N1CCc2sccc2C1 [Clopidogrel] | 0.0938 ± 0.0032 | 0.0873 ± 0.0047 | 0.0411 ± 0.0013 | 0.0991 ± 0.004 | 0.0439 ± 0.00078 | 0.0663 ± 0.00069 | 0.158 ± 0.014 | 0.128 ± 0.0029 | 0.153 ± 0.015 | 0.159 ± 0.012 | 0.38 ± 0.016 | 0.0754 ± 0.014
CC(C)NCC(O)c1ccc2ccccc2c1 (centres undefined) [Pronethalol hydrochloride] | 0.245 ± 0.013 | 0.305 ± 0.0032 | 0.2658 ± 0.0016 | 0.207 ± 0.023 | 0.187 ± 0.0061 | 0.142 ± 0.0032 | 0.247 ± 0.045 | 0.431 ± 0.085 | 0.194 ± 0.015 | 0.225 ± 0.03 | 0.403 ± 0.012 | 0.351 ± 0.017
